Test results published in PubChem BioAssay (NCI).
This is part of a sample that, as a whole, favours compounds with a hit. Of some 79,000 tested, about 15% had one in any assay. A number with no mark means an inactive call. Calls of active or inactive are those of the source. Cut-off read from the data, not from the text of the source: active = growth inhibition above about 70%; inactive = the rest.

assay: NCI Yeast Anticancer Drug Screen. Data for the rad18 strain (AID 177); settings: S. cerevisiae rad18 mutant growth inhibition; at 33.0 µM; stronger effect = higher value
Outline: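 Screen uses a yeast strain with a defined lesion in DNA damage repair; compound effect is read as loss of growth compared to untreated vehicle cultures.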

Compound	growth inhibition
CC(CN(C)C)C(=O)/C=C/c1ccc(Cl)c(Cl)c1 (stereo not drawn)	84% (active)
CCCCCCNCCCNc1c2cc(OC)ccc2nc2cccc([N+](=O)[O-])c12	95% (active)
NC(=S)N1N=C2c3ccccc3CC[C@H]2[C@@H]1c1ccc(Cl)cc1	45%
C/C(=N/NC(=S)Nc1ccccc1C)c1ccccn1	-17%
O=C1/C(=C/c2ccc(Cl)c(Cl)c2)CNC/C1=C\c1ccc(Cl)c(Cl)c1	64%
CC(C)OP(=O)(OC(C)C)C(=NCCO)NNc1ccc([N+](=O)[O-])cc1	54%
N#CCC(=O)N/N=C(\c1ccccc1)C(c1ccccc1)C1(O)C(=O)Nc2c(Cl)ccc(Cl)c21 (stereo not drawn)	24%
CC(C)(CN1CCCCC1)C(=O)CC(SCCS(=O)(=O)O)c1ccccc1 (stereo not drawn)	26%
COC1=CCC23C(=O)C=CC(=O)C2(C1)C(=O)c1ccccc1C3=O (stereo not drawn)	44%
CCCCN(CCCC)c1ccc(N=Nc2ccc(S(=O)(=O)O)cc2)cc1	90% (active)
c1ccc2nc3c(nc2c1)sc1ccccc13	52%
O=C1c2ccccc2-c2ccc(N=Cc3ccccc3)cc21	12%
CNC(=S)N/N=C(/C)CCC/C(C)=N/NC(=S)NC	24%
Nc1ccc(/C=C/c2ccc3cccnc3c2)cc1	59%
COc1ccc2c3c1OC(C)C31CC(=O)CCC1CC2 (stereo not drawn)	0%
CCOC(=O)Nc1ccc(C)c(NC(=O)OCC)c1	61%
CCN(CC)CCNc1ccc2nc(C)n3c4ccc(OC)cc4c(=O)c1c23	66%

Compound	growth inhibition
C[N+](C)([O-])CCCNc1c2ccccc2nc2cccc([N+](=O)[O-])c12	97% (active)
O=C(c1cc(=O)c2ccc(O)cc2o1)c1ccc(Cl)cc1Cl	94% (active)
CCCNC(=O)OCc1c(COC(=O)NCCC)c(-c2ccc(Cl)c(Cl)c2)n2c1CCC2	62%
O=C(Cc1ccccc1)NN1C(=O)C(Cl)C1c1cc(Br)cc(Br)c1O (stereo not drawn)	91% (active)
CCOC(=O)C(Cc1c2ccccc2cc2ccccc12)(NC(C)=O)C(=O)OCC	0%
O=[N+]([O-])/C=C/c1cc2ccc3ccccc3c2[nH]1	92% (active)
Fc1ccc(Nc2ccc3ccccc3c2)cc1	-1%
O=S1(=O)CCC2=CC(C(F)(F)F)=CC(C(F)(F)F)=CN21	90% (active)
CCCCS/C(=C(/C#N)C(N)=O)c1cc2c([nH]1)CCCC2	-19%
O=C(O)c1ccccc1C(=O)OC1CCc2ccccc2C1 (stereo not drawn)	6%
NC(=S)N/N=C1\c2ccccc2CCC1CCC1(O)CCc2ccccc2C1=O (stereo not drawn)	86% (active)
Cc1cccc2c(Cl)c3cccc(C)c3nc12	6%
CC(C)OC(=O)NNc1c(Cl)cc(Cl)cc1Cl	40%
Nc1ccc2c(c1)C(=O)c1c(F)cccc1-2	72% (active)
N#CSCC1COc2ccccc2O1 (stereo not drawn)	91% (active)
Cc1ccc(S(=O)(=O)NC(=O)C2C(=O)CC3(CCCCC3)CC2=O)cc1	14%
CC1=NN(C(=O)c2ccccc2O)C(=O)/C1=C/c1ccco1	86% (active)

same assay, conditions: S. cerevisiae rad18 mutant growth inhibition; at 100.0 µM; stronger effect = higher value

Compound	growth inhibition
CC(CN(C)C)C(=O)/C=C/c1ccc(Cl)c(Cl)c1 (stereo not drawn)	97% (active)
CCCCCCNCCCNc1c2cc(OC)ccc2nc2cccc([N+](=O)[O-])c12	98% (active)
NC(=S)N1N=C2c3ccccc3CC[C@H]2[C@@H]1c1ccc(Cl)cc1	89% (active)
C/C(=N/NC(=S)Nc1ccccc1C)c1ccccn1	-4%
O=C1/C(=C/c2ccc(Cl)c(Cl)c2)CNC/C1=C\c1ccc(Cl)c(Cl)c1	94% (active)
CC(C)OP(=O)(OC(C)C)C(=NCCO)NNc1ccc([N+](=O)[O-])cc1	91% (active)
N#CCC(=O)N/N=C(\c1ccccc1)C(c1ccccc1)C1(O)C(=O)Nc2c(Cl)ccc(Cl)c21 (stereo not drawn)	39%
CC(C)(CN1CCCCC1)C(=O)CC(SCCS(=O)(=O)O)c1ccccc1 (stereo not drawn)	37%
COC1=CCC23C(=O)C=CC(=O)C2(C1)C(=O)c1ccccc1C3=O (stereo not drawn)	83% (active)
CCCCN(CCCC)c1ccc(N=Nc2ccc(S(=O)(=O)O)cc2)cc1	92% (active)
c1ccc2nc3c(nc2c1)sc1ccccc13	47%
O=C1c2ccccc2-c2ccc(N=Cc3ccccc3)cc21	84% (active)
CNC(=S)N/N=C(/C)CCC/C(C)=N/NC(=S)NC	37%
Nc1ccc(/C=C/c2ccc3cccnc3c2)cc1	77% (active)
COc1ccc2c3c1OC(C)C31CC(=O)CCC1CC2 (stereo not drawn)	25%
CCOC(=O)Nc1ccc(C)c(NC(=O)OCC)c1	82% (active)
CCN(CC)CCNc1ccc2nc(C)n3c4ccc(OC)cc4c(=O)c1c23	74% (active)

Compound	growth inhibition
C[N+](C)([O-])CCCNc1c2ccccc2nc2cccc([N+](=O)[O-])c12	97% (active)
O=C(c1cc(=O)c2ccc(O)cc2o1)c1ccc(Cl)cc1Cl	94% (active)
CCCNC(=O)OCc1c(COC(=O)NCCC)c(-c2ccc(Cl)c(Cl)c2)n2c1CCC2	78% (active)
O=C(Cc1ccccc1)NN1C(=O)C(Cl)C1c1cc(Br)cc(Br)c1O (stereo not drawn)	84% (active)
CCOC(=O)C(Cc1c2ccccc2cc2ccccc12)(NC(C)=O)C(=O)OCC	3%
O=[N+]([O-])/C=C/c1cc2ccc3ccccc3c2[nH]1	87% (active)
Fc1ccc(Nc2ccc3ccccc3c2)cc1	91% (active)
O=S1(=O)CCC2=CC(C(F)(F)F)=CC(C(F)(F)F)=CN21	97% (active)
CCCCS/C(=C(/C#N)C(N)=O)c1cc2c([nH]1)CCCC2	44%
O=C(O)c1ccccc1C(=O)OC1CCc2ccccc2C1 (stereo not drawn)	31%
NC(=S)N/N=C1\c2ccccc2CCC1CCC1(O)CCc2ccccc2C1=O (stereo not drawn)	81% (active)
Cc1cccc2c(Cl)c3cccc(C)c3nc12	14%
CC(C)OC(=O)NNc1c(Cl)cc(Cl)cc1Cl	27%
Nc1ccc2c(c1)C(=O)c1c(F)cccc1-2	97% (active)
N#CSCC1COc2ccccc2O1 (stereo not drawn)	98% (active)
Cc1ccc(S(=O)(=O)NC(=O)C2C(=O)CC3(CCCCC3)CC2=O)cc1	48%
CC1=NN(C(=O)c2ccccc2O)C(=O)/C1=C/c1ccco1	94% (active)
